Measured values from PubChem BioAssay AID1461 (National Center for Advancing Translational Sciences (NCATS), 2008).
In all, about 220,000 compounds went through this assay and about 2,300 (1%) were called active. A call without a number means that no potency is given here. Not shown: some 6% with an inconclusive outcome. Only a selection was taken, and actives are over-represented in it overall. Unmarked numbers belong to inactive results. Calls come from the whole dose curve; as a rule, active = well fitted inhibition curve with a large enough effect; inconclusive = small, poorly fitted or top-dose-only effect, or effect the other way; inactive = no such curve, though single readings can be large or run the other way.
Note: nearly all actives have a fitted effect of over 50% in size.
Potency is the fitted concentration of half-maximal effect.

These compounds were tested against Neuropeptide S receptor (Homo sapiens) (UniProt Q6W5P4) (assay: qHTS Assay for Antagonists of the Neuropeptide S Receptor: cAMP Signal Transduction). Conditions: CHO-NPSR cells, cAMP TR-FRET, antagonist mode; series mostly up to 38.3 µM.
Chain of Neuropeptide S receptor (Homo sapiens) (Q6W5P4 whole entry, looked up): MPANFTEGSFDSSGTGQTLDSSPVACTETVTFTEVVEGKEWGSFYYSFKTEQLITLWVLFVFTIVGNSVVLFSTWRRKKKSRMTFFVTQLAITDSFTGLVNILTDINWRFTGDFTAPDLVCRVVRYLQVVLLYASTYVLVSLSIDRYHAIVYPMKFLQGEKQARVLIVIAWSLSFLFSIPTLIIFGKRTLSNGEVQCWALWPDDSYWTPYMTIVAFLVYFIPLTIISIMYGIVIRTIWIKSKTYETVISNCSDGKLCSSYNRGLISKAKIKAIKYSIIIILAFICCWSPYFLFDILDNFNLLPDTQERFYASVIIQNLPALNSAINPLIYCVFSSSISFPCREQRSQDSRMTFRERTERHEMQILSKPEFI
Description: NIH Chemical Genomics Center [NCGC] NIH Molecular Libraries Probe Production centers Network [MLPCN] MLPCN Grant: X01-DA026210-01 Assay Submitter (PI): Heilig, Markus Alexander NCGC Assay Overview: Neuropeptide S receptor (NPSR), previously known as GPR154, is a recently de-orphanized G protein coupled receptor. Its endogenous ligand is the 20 amino acids peptide Neuropeptide S (NPS). […] NPS and its receptor are found in various tissues. Specifically they are highly expressed in brain areas that have been implicated in modulation of arousal, stress and anxiety. Central administration of NPS in mice produces an unusual profile of activity by inducing wakefulness and arousal, while at the same time suppressing anxiety. Therefore, NPSR may represent a novel drug target for the treatment of sleep and anxiety disorders. To identify NPSR antagonists, we developed a cell-based cAMP assay. NPS can stimulate the production of cAMP in Chinese hamster ovary cells stably expressing NPS receptor. This change in intracellular cAMP level can be detected by a homogeneous LANCE cAMP assay based on the TR-FRET (time resolved fluorescence resonance energy transfer) between a europium-labeled cAMP tracer complex and a cAMP-specific antibody labeled with Alexa Fluor 647. The europium-labeled cAMP tracer complex is formed by the tight interaction between Biotin-cAMP (b-cAMP) and streptavidin labeled with Europium-W8044 chelate (Eu-SA). Light pulse at 320 nm excites the europium of the cAMP tracer and the energy emitted is transferred to the Alexa molecule bound to the cAMP antibody, generating a TR-FRET signal at 665 nm. Residual energy from the europium will produce a light at 620 nm. The native unlabeled cAMP from cell lysates competes with the europium-cAMP tracer for antibody binding and reversely reduces the emission signal of Alexa by interrupting FRET between the two labeled molecules. Both emission signals from the FRET donor (620 nm) and the acceptor (665 nm) can be detected by a plate reader in the TRF mode. Expression of result in fluorescence ratio (665 nm/620 nm) helps to normalize differences due to cell density and reagent dispensing. This assay was successfully optimized to a 1536-well plate format.
NCGC Assay Protocol Summary: A Chinese hamster ovary (CHO) cell line stably expressing the NPS receptor (CHO-NPSR) was obtained from Dr. Heilig lab at NIAAA and maintained in F-12 Kaighn's media (Invitrogen, Carlsbad, CA, 21127) supplemented with 10 % FBS, 100 units/ml penicillin, 100 ug/ml streptomycin and 250 ug/ml geneticin at 37C, 5% CO2 in a humidified atmosphere. Before the assay, aliquots of cells were frozen and stored at -135C. The assay was performed in 1536-well format. Data are reported for both the ratio of the two emission wavelengths, and also for the component 'donor' channel, Em2=620. Data were normalized to the controls for basal activity (DMSO only) and 100% inhibition (No NPS control). IC50 values were determined from concentration-response data modeled with the standard Hill equation. NPS 1536-well assay protocol: (1) Fresh or frozen CHO-NPSR cells were suspended in F-12 Kaighn's media supplemented with 10 % FBS, 100 units/ml penicillin and 100 ug/ml streptomycin. Cells were plated at 4 ul/well (1200 cells) to white, tissue culture treated 1536-well plates, and then cultured at 37C, 5 % CO2 for 16 to 30 hours. (2) Add 23 nl/well of compound in DMSO solution. The final titration for each compound was between 0.6 nM and 46 uM. (3) Add 1 ul of stimulation reagent (1X HBSS buffer, 5 mM HEPES, 0.1% BSA, 500 uM RO-201724 (Sigma-Aldrich, B8279), 1.5% Alexa 647-labeled anti-cAMP antibody (from Perkin Elmer), 100 nM NPS) (4) Incubation at 37C, 5 % CO2 for 60 min. (5) Add 1 ul/well detection reagent. Detection reagent was prepared by adding biotin labeled cAMP (4%), streptavidin labeled with Europium-W8044 chelate (1.33%) and TritonX-100 (1%) to detection buffer. […]
Compound Cc1ccc(NC(=O)C/C(N)=N/O)cc1Cl has an activity change, negative = inhibition of -0.778% [at 7.67 µM].
In the case of O=C(Nc1ccc(S(=O)(=O)Nc2nccs2)cc1)c1cccc(S(=O)(=O)N2CCOCC2)c1, the Potency is reported as “inactive”.
In the case of O=C(NC(Nc1nc2ccc([N+](=O)[O-])cc2s1)(C(F)(F)F)C(F)(F)F)c1ccccc1, the Potency is reported as 3.98 µM (active).
In the case of CN1CCN(c2ccc(NC(=O)COc3ccc(Cl)cc3Cl)cc2)CC1, the activity change, negative = inhibition is reported as 3.6% [at 7.67 µM].
With Cc1ccc(/C=N/NC(=O)CSc2ccccn2)o1 the Potency was “inactive”.
In the case of COC(C[C@@H](O)[C@H](C)[C@H](O)COCc1ccccc1)OC, the Potency is reported as “inactive”.
For N#CC1=C(SCc2ccc(C#N)cc2)N=C(N)C(c2nc(-c3ccccc3)cs2)C12CCCCC2 (stereo unspecified), the Potency was 3.98 µM (active).
CCOC(=O)/C(=C\c1ccc([N+](=O)[O-])cc1)C(=O)c1cc(C(C)=O)c(Nc2ccccc2)s1 was tested, and the Potency was 7.94 µM (active).
CCOC(=O)c1cc(NC(=O)c2ccc(Cl)cc2)c(=O)oc1-c1ccccc1 was tested, and the Potency was “inactive”.
In the case of N#Cc1c(NCCO)ccc([N+](=O)[O-])c1NCCO, the Potency is reported as “inactive”.
For COc1cccc(OC)c1CN(C)C(=O)c1cnccc1C(F)(F)F, the Potency was “inactive”.
In the case of Cc1cccc2cc(CN(Cc3nnnn3Cc3ccccc3)C3CCCC3)c(=O)[nH]c12, the Potency is reported as “inactive”.
For Brc1ccc2ncnc(NCc3cccnc3)c2c1, the Potency was “inactive”.
C/C(CC(=O)NC(C)c1ccccc1)=N\NC(N)=S (stereo unspecified) was tested, and the Potency was “inactive”.
For CCOC(=O)CN(Cc1ccc(OC)c(OC)c1)S(=O)(=O)c1ccc(OC)cc1, the Potency was “inactive”.
In the case of COCCN(Cc1cc2cc3c(cc2nc1Cl)OCO3)C(=O)c1cccc(C)c1, the Potency is reported as “inactive”.
N#C/C(=C1\CCCN1)c1nc(-c2ccccc2)cs1 was tested, and the activity change, negative = inhibition was -23.6% [at 46.1 µM].
For O=C(Nc1ccccc1Cl)/C(Cl)=C(\Cl)S(=O)c1ccccc1 (stereo unspecified), the Potency was 7.94 µM (active).
In the case of C=CCn1c(=S)[nH]c2nc3c(cc2c1=O)COC(C)(C)C3, the Potency is reported as “inactive”.
Cc1ccc(C(=O)CS(C)(=O)=O)cc1 was tested, and the Potency was “inactive”.
In the case of O=C(CSc1nc2ccccc2s1)Nc1ccc(C(=O)O)cc1, the Potency is reported as “inactive”.
For Cc1nc(CNS(=O)(=O)c2cc([N+](=O)[O-])ccc2C)cs1, the Potency was “inactive”.
For O=C(Nc1ccc(Cl)cc1)/C(=C1\CCCN1)[N+](=O)[O-], the Potency was “inactive”.
For CCOC(=O)c1ccc(NC(=O)c2nc[nH]c2C(=O)N[C@@H](CCCCNC(=O)OC(C)(C)C)C(=O)OC(C)(C)C)cc1, the Potency was “inactive”.
For CCOC(=O)CC1C(=O)NCCN1c1nc2c(C)cccn2c(=O)c1/C=C1\SC(=S)N(C(C)CC)C1=O (stereo unspecified), the Potency was 12.6 µM (active).
With COc1ccccc1P(=O)(c1ccccc1)c1ccccc1NC(C)=O (stereo unspecified) the Potency was “inactive”.
For Cn1cc(S(=O)(=O)NC(c2ccccc2)c2ccccc2)c(=O)n(C)c1=O, the Potency was “inactive”.
With S=C(NCCc1ccccc1)Nc1ccccc1 the Potency was “inactive”.
With COc1cc2nc(Cl)nc(NCCO)c2cc1OC the Potency was “inactive”.
For Cc1cccc(NC(=O)c2cc([N+](=O)[O-])ccc2N2CCN(C)CC2)c1, the Potency was “inactive”.
In the case of CC(C)OP(=O)(OC(C)C)C(Nc1ccccc1)c1cccc([N+](=O)[O-])c1 (stereo unspecified), the Potency is reported as “inactive”.
CC(=O)NC(=S)Nc1ccc(NC(=S)NC(=O)c2ccc([N+](=O)[O-])cc2)cc1 was tested, and the Potency was “inactive”.
For Cc1cccc2cc(CN(Cc3ccc4c(c3)OCO4)Cc3nnnn3C3CCCC3)c(=O)[nH]c12, the Potency was 12.6 µM (active).
COc1ccc(/C(O)=C2/C(=O)C(=O)N(c3nc(C)c(C)s3)C2c2ccco2)cc1 (stereo unspecified) was tested, and the Potency was 10 µM (active).
For CCOC(=O)NNc1cc(C(F)(F)F)ccn1, the Potency was “inactive”.
With Cc1ccc(C(O)P(=O)(OC(C)C)c2ccc(N(C)C)cc2)cc1 (stereo unspecified) the Potency was “inactive”.
C/C(=N/NC(=O)CC(=O)N/N=C(\C)c1ccc([N+](=O)[O-])cc1)c1ccc([N+](=O)[O-])cc1 was tested, and the Potency was “inactive”.
With Cc1ccc(CSCC(N)C(=O)O)cc1 (stereo unspecified) the Potency was “inactive”.
CC(C)=CCc1c(O)c(CC=C(C)C)c2occ(-c3ccc(O)cc3)c(=O)c2c1O was tested, and the Potency was “inactive”.
Nc1nc(NC(=O)/C=C/c2ccc(F)cc2)nn1-c1ccccc1 was tested, and the Potency was “inactive”.
With CCCn1c(=NC(C)=O)c(C(=O)OCC)cc2c(=O)n3ccccc3nc21 the Potency was “inactive”.
With O=c1c2ccccc2c(-c2ccccc2)nn1Cc1ccccc1 the Potency was “inactive”.
In the case of CS(=O)(=O)c1sc(C(=O)NC(=S)Nc2ccc(OC(F)(F)F)cc2)c2c1C=CCC2, the Potency is reported as “inactive”.
COc1ccc(/C=C/c2nnc(NC(=O)C(C)C)s2)cc1 was tested, and the Potency was “inactive”.
With O=C(Nc1cccc(Cl)c1)c1cc([N+](=O)[O-])ccc1N1CCN(CCO)CC1 the Potency was 10 µM (active).
In the case of CC(=O)Nc1ccc(NC(=O)CSc2ncnc3c2cnn3Cc2ccccc2)cc1, the Potency is reported as “inactive”.
For Cn1nnc(NC(=S)NC(=O)c2ccccc2)n1, the Potency was “inactive”.
In the case of O=c1[nH]nc(SCCS(=O)(=O)c2ccc(F)cc2)n1-c1ccccc1C(F)(F)F, the Potency is reported as “inactive”.
In the case of CC(=O)c1cc(NC(=O)c2ccccc2)c(=O)oc1/C=C/N(C)C, the Potency is reported as 10 µM (active).
Cc1cccc(NC(=O)c2sc(-c3ccccc3)nc2-c2ccc([N+](=O)[O-])cc2)c1 was tested, and the Potency was “inactive”.
Cc1ccc(S(=O)(=O)N2CC(=O)Nc3ccccc32)cc1C was tested, and the Potency was “inactive”.
